Test results: PubChem BioAssay AID1159580 (chemical genetic matrix, 2015)
The campaign covered roughly 5,500 compounds. About 2,000 (36%) were called active. Another 18% or so got no clear call; they are omitted. Cut-off read from the data, not from the text of the source: active = normalized growth mostly below about 0.91 (no sharp cut-off); inconclusive = no clear call, values can overlap the other calls; inactive = mostly above about 0.92. Some of the results follow.

Experiment: chemical genetic growth profiling, strain panel (AID 1159580);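 note: tested at 20 µM; growth read once vehicle control cultures reached saturation at 30 °C; 1 = growth at the plate median or of vehicle wells; lower values mean less growth of the strain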
Details: S. cerevisiae deletion strains, growth OD

Measured: normalized growth

CNC(=O)Oc1cccc2c1OC(C)(C)O2
inactive: locus YAL013W, strain DEP1, hits give low values 1.01 | locus YAL021C, strain ccr4, hits give low values 0.991 | locus YAL026C, strain drs2, hits give low values 1 | locus YAL030W, strain snc1, hits give low values 1.01 | locus YBL061C, strain skt5, hits give low values 1 | locus YBR009C, strain hhf1, hits give low values 1 | locus YBR021W, strain FUR4, hits give low values 1.03 | locus YBR023C, strain chs3, hits give low values 1 | locus YBR171W, strain sec66, hits give low values 1.01 | locus YBR229C, strain ROT2, hits give low values 1.02 | locus YBR231C, strain swc5, hits give low values 1 | locus YBR279W, strain paf1, hits give low values 0.994 | locus YCL011C, strain gbp2, hits give low values 1 | locus YCL016C, strain dcc1, hits give low values 1 | locus YCL029C, strain bik1, hits give low values 0.999 | locus YCL061C, strain MRC1, hits give low values 0.998 | locus YCL069W, strain vba3, hits give low values 0.998 | locus YCR088W, strain abp1, hits give low values 1 | locus YDL005C, strain med2, hits give low values 0.996 | locus YDL035C, strain GPR1, hits give low values 1.02 | locus YDL040C, strain nat1, hits give low values 1 | locus YDL074C, strain BRE1, hits give low values 1.07 | locus YDL101C, strain DUN1, hits give low values 1.03 | locus YDL134C, strain PPH21, hits give low values 1.02 | locus YDL185W, strain tfp1, hits give low values 0.995 | locus YDL192W, strain arf1, hits give low values 0.993 | locus YDR001C, strain nth1, hits give low values 1 | locus YDR069C, strain doa4, hits give low values 1 | locus YDR101C, strain arx1, hits give low values 0.989 | locus YDR137W, strain rgp1, hits give low values 1.05 | locus YDR150W, strain NUM1, hits give low values 1.02 | locus YDR159W, strain sac3, hits give low values 0.988 | locus YDR162C, strain NBP2, hits give low values 1.02 | locus YDR195W, strain ref2 0.967 | locus YDR297W, strain sur2, hits give low values 0.997 | locus YDR318W, strain mcm21, hits give low values 0.996 | locus YDR334W, strain swr1, hits give low values 1.01 | locus YDR335W, strain msn5, hits give low values 0.995 | locus YDR388W, hits give low values 0.996 | locus YDR392W, strain spt3, hits give low values 0.814 | locus YDR502C, strain sam2, hits give low values 0.997 | locus YEL003W, strain gim4, hits give low values 0.999 | locus YEL037C, strain rad23, hits give low values 0.998 | locus YEL061C, strain CIN8 (second series), hits give low values 1.01 | locus YEL061C, strain CIN8, hits give low values 1.01 | locus YER015W, strain faa2, hits give low values 1 | locus YER016W, strain bim1, hits give low values 0.998 | locus YER110C, hits give low values 1 | locus YER111C, strain swi4, hits give low values 0.992 | locus YER155C, strain BEM2 (second series), hits give low values 0.998 | locus YER155C, strain BEM2, hits give low values 1.02 | locus YER167W, strain BCK2, hits give low values 1.01 | locus YFR010W, strain ubp6, hits give low values 0.987 | locus YGL078C, strain dbp3, hits give low values 0.99 | locus YGL086W, strain mad1, hits give low values 0.996 | locus YGL167C, strain pmr1, hits give low values 1 | locus YGL173C, strain kem1, hits give low values 1 | locus YGL227W, strain vid30, hits give low values 0.999 | locus YGL240W, strain doc1, hits give low values 0.986 | locus YGL248W, strain PDE1, hits give low values 1.01 | locus YGL253W, strain hxk2, hits give low values 1 | locus YGR078C, strain PAC10, hits give low values 1.02 | locus YGR135W, strain pre9, hits give low values 0.999 | locus YGR229C, strain SMI1, hits give low values 1.03 | locus YGR252W, strain gcn5, hits give low values 0.941 | locus YHR013C, strain ard1, hits give low values 0.946 | locus YHR027C, strain rpn1, hits give low values 1.01 | locus YHR030C, strain SLT2, hits give low values 1.02 | locus YHR079C, strain IRE1 (second series), hits give low values 0.99 | locus YHR094C, strain hxt1, hits give low values 0.995 | locus YHR129C, strain ARP1, hits give low values 1.02 | locus YHR142W, strain chs7, hits give low values 1 | locus YHR200W, strain rpn10, hits give low values 0.995 | locus YIL066C, strain RNR3, hits give low values 1.02 | locus YIL073C, strain SPO22, hits give low values 0.954 | locus YIL125W, strain kgd1, hits give low values 1 | locus YIR030C, strain dcg1, hits give low values 0.995 | locus YJL092W, strain hpr5, hits give low values 1 | locus YJL095W, strain BCK1 (second series), hits give low values 0.997 | locus YJL095W, strain BCK1, hits give low values 1.04 | locus YJL115W, strain asf1, hits give low values 0.997 | locus YJL129C, strain trk1, hits give low values 1.02 | locus YJL134W, strain LCB3, hits give low values 1.02 | locus YJL154C, strain vps35, hits give low values 1 | locus YJL164C, strain tpk1, hits give low values 0.991 | locus YJL166W, strain qcr8, hits give low values 0.992 | locus YJL168C, strain set2, hits give low values 0.991 | locus YJL187C, strain SWE1 (second series), hits give low values 1.01 | locus YJL187C, strain SWE1, hits give low values 1.01
